# PubChem BioAssay (NCATS)
# A number with no mark means an inactive call. Results filed as inconclusive are left out. Activity calls are given as the source filed them. Unless noted, the call rests on the fitted dose curve; in most records, active means well fitted curve in the direction sought with a large enough effect; inconclusive means small, poorly fitted or top-dose-only effect, or another doubt; inactive means no such curve, though single readings can be large; an effect the other way counts as inactive or inconclusive.
# Key:
# [1] = Cell Viability - BJ (AID 421; calls by dose curve;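 further: potency means the concentration at half of the fitted maximal effect; cells exposed to compound for 40 hours at 37 °C before readout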); conditions: BJ fibroblast viability, qHTS
# Procedure, shortened: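 Quantitative HTS: ATP depletion in BJ cells after 40 hr compound exposure in complete culture medium, detected with CellTiter-Glo; AC50 from standard Hill fits.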
# [2] = Cell Viability - Hek293 (AID 427;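 active means compounds whose dose-response curve shows a full or clear partial loss of cell viability, called from curve shape rather than a numeric limit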;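 further: potency means the concentration at half of the fitted maximal effect; cells exposed to compound for 40 hours at 37 °C before reading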); conditions: qHTS
# Procedure, shortened: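 AC50 values derive from Hill-modelled concentration-response of ATP-based luminescence, normalized between DMSO-only and 100 uM tamoxifen controls. Cells were exposed in complete culture medium for 40 hr at 37 °C before detection.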
# [3] = Cell Viability - MRC5 (AID 434; calls by dose curve;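 further: potency means the concentration at half of the fitted maximal effect; potency reflects cytotoxicity seen as loss of intracellular ATP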); conditions: MRC5 lung fibroblast viability, qHTS
# Procedure, shortened: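 qHTS cytotoxicity in human lung fibroblast MRC5 cells; 40 hr treatment, 37 °C; cellular ATP by luciferase luminescence; DMSO = 0%, 100 uM tamoxifen = 100% inhibition; Hill-fit AC50.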
# [4] = Cell Viability - SK-N-SH (AID 435; calls by dose curve;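 further: potency means the concentration at half of the fitted maximal effect; compound exposure lasted 40 h at 37 °C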); conditions: SK-N-SH neuroblastoma cell viability qHTS
# Procedure, shortened: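 SK-N-SH neuroblastoma cells (1500/well) treated 40 h at 37 °C in complete medium; viability read as cellular ATP by CellTiter-Glo luminescence. Normalized to DMSO and 100 uM tamoxifen; AC50 from Hill fits of qHTS concentration-response.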
# [5] = target: Mitogen-activated protein kinase 10 (Mus musculus) (UniProt Q61831); experiment: JNK3 AlphaScreen Assay (AID 530; active means well fitted curve in either direction with a large enough effect, not every such curve was filed as active;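 further: kinase came from lysate of stimulated human HepG2 cells; signal reports phosphorylation of biotinylated GST-cJun 1-79 at Ser73 with 10 µM ATP; on the % scale 0 is the no-effect control and ±100 the full control effect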)
# Procedure, shortened: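 Compound titrations were preincubated 15 minutes at room temperature with substrate, antibody and pre-activated JNK3-containing HepG2 lysate. Reactions were started with 10 uM ATP and stopped with EDTA-containing bead buffer for AlphaScreen detection.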
# [6] = Cell Viability - N2a (AID 540); conditions: N2a mouse neuroblastoma cell viability; activity change, negative = cytotoxicity: at 92.2 µM (top of the series);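 further: plate controls were DMSO alone for no effect and tamoxifen control for full effect; nearly all actives have a fitted effect of over 45% in size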
# Procedure, shortened: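 Luminescent ATP signal (CellTiter-Glo, 20 min at room temperature) served as the viability read-out after N2a cells were treated with compounds for 40 hours at 37 °C. Concentration-response data were fitted to the Hill equation for AC50.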
# [7] = Cell Viability - NIH 3T3 (AID 541); conditions: NIH 3T3 cell viability, qHTS; activity change, negative = cytotoxicity: at 92.2 µM (top of the series); further: potency means the concentration at half of the fitted maximal effect; nearly all actives have a fitted effect of over 25% in size
# Procedure, shortened: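 Luminescent ATP signal (CellTiter-Glo) served as the viability read-out after NIH 3T3 cells were exposed to compounds over a concentration range for 40 hr at 37 °C. Hill-equation modelling of concentration-response data gave AC50.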
# [8] = Cell Viability - HUV-EC-C (AID 542); further: potency means the concentration at half of the fitted maximal effect; nearly all actives have a fitted effect of over 35% in size
# Procedure, shortened: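 qHTS cytotoxicity: HUV-EC-C, 1000 cells/well, 5 hr settle, compound 40 hr 37 °C, CellTiter-Glo, luminescence. AC50 via Hill equation.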
# [9] = Cell Viability - SH-SY5Y (AID 544); conditions: SH-SY5Y neuroblastoma cell viability; viability change, negative = cytotoxic: at 92.2 µM (top of the series); further: potency means the concentration at half of the fitted maximal effect; nearly all actives have a fitted effect of over 55% in size
# Procedure, shortened: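 Luminescent ATP read-out (CellTiter-Glo) measures loss of viable SH-SY5Y neuroblastoma cells after 40 hr compound exposure at 37 °C. AC50 values derive from standard Hill modelling of qHTS concentration-response data.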
# [10] = Cell Viability - Renal Proximal Tubule (AID 545); conditions: renal proximal tubule cells viability; activity change, negative = cytotoxicity: at 91.7 µM (top of the series) unless noted; further: potency means the concentration at half of the fitted maximal effect; nearly all actives have a fitted effect of over 40% in size
# Procedure, shortened: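 Rat renal proximal tubule primary cells, 1000/well, exposed to compounds for 40 hr at 37 °C in complete medium; cellular ATP read by CellTiter-Glo luminescence. AC50 from concentration-response fitted with standard Hill equation.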
# [11] = Cell Viability - Mesenchymal (AID 546); conditions: mesenchymal cells viability, qHTS; activity change, negative = cytotoxicity: at 91.7 µM (top of the series);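 further: potency means the concentration at half of the fitted maximal effect; cells exposed to compound for 40 hours before reading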
# Procedure, shortened: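 AC50 values reflect the drop in intracellular ATP in a human kidney mesenchymal line derived from normal glomeruli. Treatment lasts 40 hr at 37 °C in complete medium, and the signal comes from CellTiter-Glo luminescence.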
# [12] = Cellular Toxicity (caspase-3) HepG2 (AID 654);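 further: cells exposed to compound for 16 hours before reading; 0% = DMSO alone and 100% = caspase signal from 100 µM tamoxifen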
# Procedure, shortened: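 Cells plated 5 hr at 37 °C, compound added, incubated 16 hr at 37 °C. Caspase-Glo 3/7 reagent followed, 20 min at room temperature, then luminescence read. Activation scored as signal increase; AC50 from Hill fit.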
# [13] = Cellular Toxicity (caspase-3) HUV-EC-C (AID 656)
# Procedure, shortened: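 HUV-EC-C cells (1000/well) in complete medium, compound-treated 16 h at 37 °C; caspase-3/7 activity read by Caspase-Glo 3/7 luminescence. Normalized to DMSO (basal) and 100 uM tamoxifen (100%); AC50 from Hill-equation concentration-response fits.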
# [14] = Cellular Toxicity (caspase-3) SHSY5Y (AID 657)
# Procedure, shortened: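 SH-SY5Y human neuroblastoma cells, 1500/well, exposed to compound for 16 hours at 37 °C in complete medium. Caspase-3/7 activity read by Caspase-Glo luminescence after 1 hr at room temperature, normalized to DMSO and 10 uM staurosporine; AC50 from Hill fit.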
# [15] = Cellular Toxicity (caspase-3) BJ (AID 658);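 further: 0% = DMSO basal and 100% = 10 µM staurosporine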
# Procedure, shortened: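 Readout: Caspase-Glo 3/7 luminescence increase in BJ cells after 16 hr treatment at 37 °C. Staurosporine and tamoxifen served as positive controls; AC50 values came from Hill modelling of data normalized to DMSO and 10 uM staurosporine.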
# [16] = Cellular Toxicity (caspase-3) MRC-5 (AID 659);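 further: 0% = DMSO basal and 100% = 10 µM staurosporine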
# Procedure, shortened: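 Concentration-dependent caspase 3/7 activation is measured in human normal lung fibroblasts (MRC-5) following 16-hour treatment. AC50 values come from standard Hill-equation modeling of luminescence normalized to DMSO and 10 uM staurosporine.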
# [17] = Cellular Toxicity (caspase-3) SK-N-SH (AID 661);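 further: 0% = DMSO basal and 100% = 10 µM staurosporine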
# Procedure, shortened: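 Human neuroblastoma SK-N-SH, 1500 cells/well, 5 hr pre-incubation, then compound 16 hr, 37 °C. Caspase-Glo 3/7 reagent, 1 hr RT, luminescence. Norm. to DMSO/10 uM staurosporine; Hill-fit AC50.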
# [18] = Cellular Toxicity (caspase-3) H-4-II-E (AID 663); conditions: H-4-II-E rat hepatoma, scaled: DMSO 0%, 100 µM tamoxifen 100%; at 92.2 µM (top of the series);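 further: cells exposed to compound for 16 hr before readout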
# Procedure, shortened: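 Apoptosis induction is scored as increased luminescence from caspase 3/7 substrate cleavage in rat hepatoma H-4-II-E cells exposed to compound for 16 hr. Activity is scaled between DMSO and 100 uM tamoxifen.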
# [19] = Cellular Toxicity (caspase-3) Hek293 (AID 664); conditions: HEK293 caspase-3 activation, DMSO = 0%, 100 µM tamoxifen = 100%; at 92.2 µM (top of the series);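 further: cells exposed to compound for 16 h at 37 °C before readout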
# Procedure, shortened: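 Cells plated, 5 hr at 37 °C; compounds added; 16 hr at 37 °C; Caspase-Glo 3/7 reagent, 20 min RT; luminescence read. Activation expressed relative to DMSO and 100 uM tamoxifen, AC50 by Hill model.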
# [20] = Cellular Toxicity (caspase-3) N2a (AID 665);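 further: compound exposure lasted 16 h at 37 °C before readout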
# Procedure, shortened: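 N2a cells, 1500/well, 5 h settle at 37 °C; cpd 16 h, 37 °C; Caspase-Glo 3/7, 1 h RT; luminescence. Norm: DMSO = 0, 10 uM staurosporine = 100%. AC50, Hill fit.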
# [21] = Cellular Toxicity (caspase-3) NIH 3T3 (AID 666);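 further: caspase signal read after 16 h compound exposure; 0% = DMSO basal and 100% = 100 µM tamoxifen stimulation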
# Procedure, shortened: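 Luminescence from aminoluciferin released by caspase-3/7 cleavage of a peptide substrate served as read-out. Mouse fibroblast NIH 3T3 cells were exposed to compounds over a concentration range for 16 hours, and AC50 values came from standard Hill modelling.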
# [22] = Cellular Toxicity (caspase-3) Renal Proximal Tubule (AID 667); conditions: renal proximal tubule cells; at 91.7 µM (top of the series) unless noted;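 further: cells exposed to compound for 16 hours at 37 °C before detection; 0% = DMSO basal and 100% = 10 µM staurosporine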
# Procedure, shortened: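 Freshly isolated primary rat kidney proximal tubule cells, 1000/well, treated 16 hr at 37 °C, then Caspase-Glo 3/7 luminescence after 1 hr. Normalized to DMSO and 10 uM staurosporine; AC50 from Hill fit.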
# [23] = target: Cytochrome P450 3A4 (Homo sapiens) (UniProt P08684); experiment: qHTS Assay for Inhibitors and Substrates of Cytochrome P450 3A4 (AID 884); further: potency means the concentration at half of the fitted maximal effect; nearly all actives have a fitted effect of over 50% in size
# Cytochrome P450 3A4 (Homo sapiens), sequence (P08684 whole entry, looked up): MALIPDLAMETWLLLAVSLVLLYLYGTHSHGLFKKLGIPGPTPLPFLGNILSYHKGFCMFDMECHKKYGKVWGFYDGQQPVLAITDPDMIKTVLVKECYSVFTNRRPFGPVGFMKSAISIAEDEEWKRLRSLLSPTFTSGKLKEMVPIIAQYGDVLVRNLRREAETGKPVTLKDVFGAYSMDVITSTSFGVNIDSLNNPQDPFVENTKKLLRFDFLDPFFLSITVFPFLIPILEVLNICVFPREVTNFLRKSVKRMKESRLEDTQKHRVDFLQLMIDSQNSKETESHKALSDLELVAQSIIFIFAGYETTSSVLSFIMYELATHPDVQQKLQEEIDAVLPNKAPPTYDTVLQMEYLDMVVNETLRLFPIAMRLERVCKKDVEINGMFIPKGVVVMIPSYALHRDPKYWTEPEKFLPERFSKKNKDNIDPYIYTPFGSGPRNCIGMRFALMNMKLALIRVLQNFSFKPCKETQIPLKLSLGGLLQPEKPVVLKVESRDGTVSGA
# Procedure, shortened: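 20 nM human CYP3A4 with 25 uM Luciferin-PPXE (at KM) in 200 mM KPO4, preincubated 10 min with compound; NADPH regeneration started a 60 min RT reaction. Luciferin detected by luminescence, normalized to 57 uM ketoconazole as full inhibition.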
# [24] = target: Cytochrome P450 3A4 (Homo sapiens) (UniProt P08684); experiment: qHTS Assay for Activators of Cytochrome P450 3A4 (AID 885); further: nearly all actives have a fitted effect of over 65% in size
# Procedure, shortened: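 Quantitative HTS format: compounds preincubated with 20nM human CYP3A4 and Luciferin-PPXE substrate at KM, reaction started by NADPH regeneration, stopped after 60 min, luciferase luminescence read 20 min later.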
# [25] = Cell Viability - LYMP2-001 (AID 921); further: potency means the concentration at half of the fitted maximal effect; nearly all actives have a fitted effect of over 70% in size
# Procedure, shortened: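 Human lymphoblastoid LYMP2-001 cells, 2500 per well, in complete medium, treated 24 h at 37 C. Viability from cellular ATP by CellTiter-Glo luminescence; AC50 from Hill-equation fits of qHTS concentration-response.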
# [26] = MultiTox-Fluor Cytotoxicity Assay - LYMP1-001 - Live Cells (AID 947); further: potency means the concentration at half of the fitted maximal effect
# [27] = Cell Viability - LYMP1-002 - Assay at 16 hr (AID 948); further: potency means the concentration at half of the fitted maximal effect
# Procedure, shortened: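 LYMP1-002 human lymphoblastoid cells, 2500/well, were treated with compounds for 16 hr at 37 C in complete medium. Viability was read as intracellular ATP by CellTiter-Glo luminescence, and AC50 was derived from a Hill fit to concentration-response data.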
# [28] = MultiTox-Fluor Cytotoxicity Assay - LYMP1-002 - Live Cells (AID 955); further: potency means the concentration at half of the fitted maximal effect
# Procedure, shortened: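 Read-out is live-cell protease activity (cell-permeant GF-AFC substrate, fluorescence Ex/Em=405/510), where a decrease indicates acute toxicity. Human lymphoblastoid cells were treated 16 hours at 37 C in a concentration series, and AC50 values came from standard Hill modelling.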
# [29] = MultiTox-Fluor Cytotoxicity Assay - LYMP1-002 - Dead Cells (AID 960); further: potency means the concentration at half of the fitted maximal effect; nearly all actives have a fitted effect of over 60% in size
# Procedure, shortened: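 LYMP1-002 cells 2500/well; 5 hr 37 C pre-incubation; compound 16 hr 37 C; MultiTox-Fluor reagent 60 min RT; dead-cell fluor Ex/Em 485/520. Norm. to DMSO (0%) vs 15 uM tetraoctylammonium bromide (100%); Hill AC50.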
# [30] = MultiTox-Fluor Cytotoxicity Assay - LYMP1-003 - Dead Cells (AID 961); further: potency means the concentration at half of the fitted maximal effect; nearly all actives have a fitted effect of over 70% in size
# Procedure, shortened: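 Acute toxicity is scored as increased dead-cell protease activity in human lymphoblastoid LYMP1-003 cells after 16 h compound exposure in complete culture medium. Activity is normalized to DMSO basal and 15 uM tetraoctylammonium bromide as full response.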
# [31] = MultiTox-Fluor Cytotoxicity Assay - LYMP1-003 - Live Cells (AID 962); further: potency means the concentration at half of the fitted maximal effect
# Procedure, shortened: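 qHTS, 1536-well; 2500 cells/well LYMP1-003; 5 hr 37 C settle; cpd 16 hr 37 C; MultiTox-Fluor reagent 60 min RT; live-cell protease fluor. 405/510; Hill-fit AC50; tetraoctylammonium bromide pos. ctrl.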
# [32] = Cell Viability - LYMP1-003 - Assay at 24 hr (AID 963); further: potency means the concentration at half of the fitted maximal effect
# Procedure, shortened: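 Cells seeded at 2500/well, 5 hr at 37 C; compounds added; 24 hr at 37 C; CellTiter-Glo added, 30 min room temperature; luminescence read. Decrease in ATP taken as cytotoxicity, AC50 from Hill modelling.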
# [33] = Cell Viability - LYMP1-003 - Assay at 40 hr (AID 964); further: potency means the concentration at half of the fitted maximal effect; nearly all actives have a fitted effect of over 60% in size
# Procedure, shortened: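 Cells were seeded at 2500 per well and incubated 5 hr at 37 C. Compounds were added across a concentration series and left 40 hr at 37 C. CellTiter-Glo was added for 30 min at room temperature before luminescence reading.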
# [34] = Cell Viability - LYMP2-003 (AID 965);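 further: potency means the concentration at half of the fitted maximal effect; cells exposed to compounds for 24 h before reading; nearly all actives have a fitted effect of over 50% in size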
# Procedure, shortened: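 Human lymphoblastoid LYMP2-003 cells, 2500/well, exposed to compounds for 24 h at 37 C in complete medium. Viability read as intracellular ATP by CellTiter-Glo luminescence; AC50 from Hill-equation fits of qHTS concentration-response data.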
# [35] = Cell Viability - LYMP2-004 (AID 966); further: potency means the concentration at half of the fitted maximal effect; nearly all actives have a fitted effect of over 65% in size
# Procedure, shortened: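 Cells seeded 2500/well, rested 5 hr at 37 C, dosed across a concentration series, incubated 24 hr at 37 C, then CellTiter-Glo added for 30 min at room temperature and luminescence read. Hill fitting gave AC50.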
# [36] = Cell Viability - LYMP2-005 (AID 967); further: potency means the concentration at half of the fitted maximal effect
# Procedure, shortened: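 Human lymphoblastoid LYMP2-005 cells, 2,500 per well in complete medium, rested 5 h at 37C then compound-treated 24 h at 37C. Intracellular ATP read by CellTiter-Glo luminescence after 30 min at room temperature; AC50 from Hill-equation fits of concentration-response data.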
# [37] = Cell Viability - LYMP2-009 (AID 968); further: potency means the concentration at half of the fitted maximal effect; nearly all actives have a fitted effect of over 55% in size
# [38] = Cell Viability - LYMP2-011 (AID 969)
# Procedure, shortened: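 2500 cells/well, 5 hr 37 C; compound added, 24 hr 37 C; CellTiter-Glo 30 min RT; luminescence. qHTS concentration-response, Hill-equation AC50. Tetraoctylammonium bromide positive control.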
compound,measurement,setting,value
CCCCCCCCn1sccc1=O,Potency,[1],> 92 µM
same,Potency,[2],35.3 µM (active)
same,Potency,[3],10.7 µM (active)
same,Potency,[4],14.2 µM (active)
same,outcome,[5],inactive
same,"activity change, negative = cytotoxicity",[6],-113% (active)
same,Potency,[7],12.6 µM (active)
same,Potency,[8],25.1 µM (active)
same,Potency,[9],3.98 µM (active)
same,Potency,[10],12.6 µM (active)
same,Potency,[11],12.6 µM (active)
same,outcome,[12],inactive
same,outcome,[13],inactive
same,Potency,[14],inactive
same,outcome,[15],inactive
same,outcome,[16],inactive
same,outcome,[17],inactive
same,caspase-3 activation,[18],-3.17%
same,caspase-3 activation,[19],-9.61%
same,outcome,[20],inactive
same,outcome,[21],inactive
same,caspase-3 activation,[22],-21.1%
same,Potency,[23],12.6 µM (active)
same,Potency,[24],inactive
same,Potency,[25],2 µM (active)
same,Potency,[26],31.6 µM (active)
same,Potency,[27],15.8 µM (active)
same,Potency,[28],7.94 µM (active)
same,Potency,[29],5.01 µM (active)
same,Potency,[30],7.94 µM (active)
same,Potency,[31],15.8 µM (active)
same,Potency,[32],25.1 µM (active)
same,Potency,[33],25.1 µM (active)
same,Potency,[34],6.31 µM (active)
same,Potency,[35],3.98 µM (active)
same,Potency,[36],3.98 µM (active)
same,Potency,[37],5.01 µM (active)
same,Potency,[38],6.31 µM (active)
